Screens (PubChem BioAssay)
Sampled rows, rich in hits. Any-hit rate of the full collection: about 3.8%.
HSF-1 act: increases HSF-1 driven luciferase reporter signal | 300,000 tested, 1.7% active | activation, % at 9 µM | AID 504408 | NIH3T3-HGL HSF-1 luciferase reporter, MG132, 8 h; 100% = twice DMSO control signal;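 active = mean replicate activation of at least 50% with a set share of replicates each reaching 50%; inconclusive = only one of those two conditions met; inactive = mean below 50% and too few replicates reaching it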;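 note: 0% = median of the neutral control wells and 100% = twice that signal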
HSF1 inhib: HSF1 inhibition; AID 2098; NIH3T3-HGL HSE-luciferase, MG132-induced, luminescence 8 h; active compounds read low; activity change, negative = inhibition, % at 7.5 µM (by protocol); 300,000 tested, 0.77% active;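 active = more than half of replicate wells show activity change below -50%, luminescence cut by over half; inconclusive = some wells, but at most half, below -50%; inactive = no replicate well below -50%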;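 note: luciferase reports HSF-1 transcriptional activity via heat shock element; 0% = median of DMSO wells and -100% = zero luminescence signal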
Wnt bcat act: activates Wnt/beta-catenin signaling in a reporter cell assay | activator, plate reader | activation, % at 9.35 µM | 300,000 tested, 1.2% active | AID 743398; in the data active = activation above about 30%, passing the limit was not always enough; inconclusive = no clear call, values can overlap the other calls;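 note: 0% = neutral control wells and 100% = positive control wells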
esBAF inh: inhibitors of esBAF chromatin remodeling in mouse ES cells. reporter increase, % at 12.5 µM. Bmi1-luciferase knock-in reporter, 24 h; 100% = twice the neutral-well signal. AID 602393. 350,000 tested, 2% active; in the data active = activation above about 40%; inconclusive = no clear call, values can overlap the other calls;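 note: 0% = median of the plate's neutral control wells and 100% = double that signal; a rise in the Bmi1 reporter signal indicates esBAF inhibition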
MITF act: increases MITF-driven TRPM1 promoter luciferase signal; SK-MEL-5 TRPM1-promoter luciferase, 24 h; % of positive control, neutral wells = 0; activation, % at 12.5 µM; 300,000 tested, 0.75% active;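 active = mean activation of at least 80% with every replicate also reaching 80%; inconclusive = mean reaches 80% but some replicate falls short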;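 note: 0% = neutral control wells and 100% = parthenolide positive control wells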
Active calls of the source: *; u = inconclusive; x = no result shown.

SMILES	HSF-1 act	HSF1 inhib	Wnt bcat act	esBAF inh	MITF act
CCOC(=O)c1cc2c(=O)n3cccc(C)c3nc2n(CCOC)c1=NC(C)=O	-72	-63*	2	x	x
CC(C)NC(=O)N(C)C[C@H]1OCCCC[C@@H](C)Oc2ccc(NS(=O)(=O)c3cn(C)cn3)cc2C(=O)N([C@@H](C)CO)C[C@H]1C	x	x	x	-16	x
CCCNC(=O)c1c(CSc2ccc(Cl)cc2)noc1C(=O)NCc1ccccc1	54*	25	-2	-2	1
N#Cc1c(N)n(C2OC(CO)C(O)C2O)c2ncnc(N)c12 (stereo unspecified)	78*	78*	-9	x	-70
O=C(CN1C(=O)NC2(CCCCCC2)C1=O)Nc1ccc(Cl)cc1Cl	x	x	0	-6	24
CCCc1cn(CC[C@H]2CC[C@@H](NC(=O)Nc3ccccc3F)[C@H](CO)O2)nn1	x	x	x	-5	x
O=C(c1cc(-c2cccc(Cl)c2)on1)N1CCCCCC1	3	19	21	63*	113*
O=C(CC1CC1)Nc1ccc2c(c1)[C@H]1C[C@H](CC(=O)N3CCc4ccccc4C3)O[C@H](CO)[C@H]1O2	x	x	x	21	x
CC(Sc1nnc(-c2ccccc2F)o1)C(=O)Nc1ccc(N2CCOCC2)cc1 (stereo unspecified)	x	x	-2	18	34
Cc1sc(NC(=O)c2cc(-c3ccc(Cl)cc3)nc3ccccc23)c(C(N)=O)c1C	6	-2	x	x	-52
COCCCNC(=O)c1ccccc1Oc1ccccc1	7	-4	-2	-3	-2
COc1cccc(/C=N/NC(=O)c2cnn(-c3ccccc3)c2N)c1	13	2	8	60*	50
NS(=O)(=O)c1ccc(NCC2COc3ccccc3O2)c([N+](=O)[O-])c1 (stereo unspecified)	21	25	0	x	8
COc1ccc(/C=C2\SC(=S)N(CCCC(=O)Nc3ccc(O)cc3)C2=O)cc1	-38	-20	21	-80	-7
CCNC(=O)C[C@H]1CC[C@H](NS(=O)(=O)c2ccc(F)cc2)[C@H](CO)O1	x	x	x	4	x
C[C@H]1CN([C@@H](C)CO)C(=O)c2cc(-c3cccc(C#N)c3)cnc2O[C@@H]1CN(C)Cc1cncnc1	x	x	x	-1	x
COC(=O)C1=C(C)N(Cc2ccc(C)cc2)C(=O)/C1=C\c1cc(OC)c(OC)c(OC)c1	98*	72	-8	x	-8
CCSc1nnc(NC(=O)c2nc(S(=O)(=O)Cc3ccc(F)cc3)ncc2Cl)s1	-39	-21	-6	15	-36
CCCn1c(=N)n(CC(=O)c2cccs2)c2ccccc21	5	-5	-4	-2	0
COc1cccc(-c2nnc(-c3ccco3)o2)c1	74*	43	u	x	17
C[C@H]1CCCCO[C@@H](CN(C)C(=O)c2ccccc2)[C@@H](C)CN([C@@H](C)CO)C(=O)c2cc(NC(=O)Cc3ccccc3)ccc2O1	x	x	x	1	x
COc1ccc(Cl)cc1NC(=O)CN(C)C(=O)Cn1cnc2c1c(=O)n(C)c(=O)n2C	-80	-74*	-1	1	-10
C[C@H]1CN([C@@H](C)CO)S(=O)(=O)c2ccc(C3=CCCC3)cc2O[C@H]1CN(C)C(=O)c1ccccc1	x	x	x	5	x
C[C@@H]1CCCCO[C@@H](CN(C)S(=O)(=O)c2cccs2)[C@H](C)CN([C@@H](C)CO)C(=O)c2cc(NS(=O)(=O)c3cccs3)ccc2O1	x	x	x	11	x
O=C1CC(c2ccccc2)CC(O)=C1C=Nc1ccccc1 (stereo unspecified)	119*	68	-1	x	18
SMILES	HSF-1 act	HSF1 inhib	Wnt bcat act	esBAF inh	MITF act
CC(C)NC(=O)Nc1ccc2c(c1)C(=O)N([C@H](C)CO)C[C@@H](C)[C@@H](CN(C)C(=O)Nc1ccc(F)cc1)O2	x	x	x	1	x
Cc1ccc(C2NC(=S)N3C(c4ccc(C)cc4)NC(=S)N23)cc1 (stereo unspecified)	x	x	6	61*	x
C[C@H]1CN([C@@H](C)CO)C(=O)c2cc(-c3cccnc3)cnc2O[C@H]1CN(C)C(=O)Cc1cccnc1	x	x	x	2	x
CC(C)(C)C(=O)Nc1ccc(N=Nc2ccccc2)cc1	-80	-78*	-8	-61	-19
Cc1ccc(NC(=O)c2ccc3nc[nH]c3c2)cc1C	31	16	9	88*	66
Cc1ccc(C)c(C(=O)CSc2nc(N)cc(=O)[nH]2)c1	-51	-55*	-2	-7	x
CCOc1ncccc1C(=O)Nc1cc2c(cc1Br)OCCO2	x	x	8	55*	31
O=C(c1cc(COc2cccc3cnccc23)on1)N1CCCC(CCCO)C1 (stereo unspecified)	-15	-13	-5	-16	-26
COC(=O)c1cccc(C(=O)Nc2cnc3ccccc3c2)n1	x	x	x	59*	18
Cc1sc2nc(C3CC3)nc(SCC(=O)N3CCc4ccccc4C3)c2c1C	68*	17	x	-9	-4
CN(CC(=O)Nc1ccccc1Br)C(=O)COc1ccc2ccccc2c1	x	x	1	41*	-15
O=C(COc1ccc(Cl)cc1Cl)NC1CCSC1=O (stereo unspecified)	34	24	x	14	94*
C[C@@H]1CCCCO[C@H](CN(C)S(C)(=O)=O)[C@@H](C)CN([C@@H](C)CO)C(=O)c2cc(NC(=O)C3CCCCC3)ccc2O1	x	x	x	2	x
O=C1CCCN1CCC1CCN(C(=O)Nc2ccccc2)CC1	-73	-68*	1	3	6
Cc1oc2ccc(NS(=O)(=O)c3ccc(C(C)(C)C)cc3)cc2c1C(=O)Nc1ccccc1	61*	18	x	-33	-9
Cc1ccc(S(=O)(=O)NCC[C@H]2CC[C@@H](NC(=O)c3cnccn3)[C@H](CO)O2)cc1	x	x	x	1	x
CCCOc1ccc(/C=N/Nc2ccccn2)cc1OC	13	18	5	29	91*
C=CCNC(=O)c1ccc2c3n(nc2c1)-c1ccc(Cl)cc1CO3	33	23	44*	53*	90*
O=C(C[C@H]1C[C@H]2c3cc(NC(=O)NC4CCCCC4)ccc3O[C@H]2[C@H](CO)O1)NCc1ccccn1	x	x	x	-4	x
CC(=O)c1c(C)[nH]c(C(=O)OCC(=O)NCc2cccs2)c1C	x	x	17	55*	19
